Several values for one entry are separate records, joined by “and”; a condition that tells them apart may be missing. Equal entries are not always repeated. This is part of a sample that, as a whole, favours compounds with a hit. Of some 79,000 tested, about 15% had one in any assay. Unmarked numbers belong to inactive results. Activity calls are given as the source filed them. No stated cut-off is given here; in the data, active means growth inhibition above about 70%; inactive means the rest.

A short description of test [1]: NCI Yeast Anticancer Drug Screen. Data for the rad50 strain (AID 155).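 Further: 0% = growth of vehicle-only cultures of the same strain.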 As to conditions: S. cerevisiae rad50 strain growth inhibition, stronger effect = higher value; at 50.0 µM unless noted. The procedure, abridged: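 Genetically altered yeast (DNA repair pathway); compound treatment; growth inhibition vs vehicle ctrl.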
A short description of test [2]: NCI Yeast Anticancer Drug Screen. Data for the mec2-1 strain (AID 157). To be noted: S. cerevisiae mec2-1 strain, stronger effect = higher value; at 50.0 µM unless noted. In outline: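 Cells of the genetically defined mec2-1 yeast strain are incubated with test compound. Inhibition of growth is calculated against vehicle-treated controls.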
The nature of test [3]: NCI Yeast Anticancer Drug Screen. Data for the sgs1 mgt1 strain (AID 161).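 Further: 0% = growth of cultures given vehicle only.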 As to conditions: S. cerevisiae sgs1 mgt1 strain, stronger effect = higher value; at 50.0 µM unless noted. The procedure, abridged:
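Test agents were incubated with a DNA-repair-mutant yeast strain. Growth was then read and compared against vehicle-treated controls.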

Test [4] is described as follows: NCI Yeast Anticancer Drug Screen. Data for the cln2 rad14 strain (AID 165).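 Further: 0% = growth equal to vehicle treated cultures.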 As to conditions: S. cerevisiae cln2 rad14 strain, stronger effect = higher value; at 50.0 µM unless noted. In outline:
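The screen exposed genetically defined yeast (cln2 rad14) to test compounds and scored growth inhibition relative to vehicle-treated controls.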

Test [5] in a line: NCI Yeast Anticancer Drug Screen. Data for the bub3 strain (AID 167). To be noted: S. cerevisiae bub3 mutant strain, stronger effect = higher value; at 50.0 µM unless noted. In outline:
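Yeast carrying a defined mutation is treated with each compound, and growth is compared with that of vehicle-exposed cells to give inhibition.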

The nature of test [6]: NCI Yeast Anticancer Drug Screen. Data for the mlh1 rad18 strain (AID 175). As to conditions: S. cerevisiae mlh1 rad18 strain growth inhibition, stronger effect = higher value; at 50.0 µM unless noted. In outline:
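Compound-treated yeast growth, normalised to vehicle controls. Strain bears defined DNA repair mutations.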

In the case of `Nc1ccc2c(c1)C(=O)c1cc(Cl)cc(Cl)c1-2`, the growth inhibition is 0% in test [1]; -4.75% in test [2]; -0.5% in test [3]; -44% in test [4]; 7.05% in test [5]; 2.25% in test [6].
Consider `c1ccc(N2CN(c3ccccc3)C2)cc1`, for which the growth inhibition is -19.4% in test [1]; -8.25% in test [2]; 4% in test [3]; -11.6% in test [4]; 5.6% in test [5]; 15.8% in test [6].
On to `O=C1C=CC(=O)N1c1ccnc(N2C(=O)C=CC2=O)c1`, for which the growth inhibition in test [1] is 21.4%; in test [2], -1.55%; in test [3], 6.1%; in test [4] it was -7.05%; in test [5], 11.8%; in test [6], 10.2%.
In the case of `O=C1NC(=O)C2C3OC(C(Cl)C3Cl)C12` (centres undefined), the growth inhibition in test [1] is 0.8% and 18.2%; in test [2], -19.5% and 11.5%; in test [3], -7.85% and 12.5%; in test [4] it was 20.4% and 42.7%; in test [5], -4.95% and 7.95%; in test [6], -7.85% and -1.25%.
Regarding `CC1(C)COC1(c1ccccc1)c1cccnc1` (centres undefined), the growth inhibition in test [1] was -45.1%; in test [2] it was -11.4%; in test [3] it was -14.1%; in test [4], -39.2%; in test [5] it was 8.15%; in test [6], -16.8%.
In the case of `Brc1cccc(C=NC23CC4CC(CC(C4)C2)C3)c1`, the growth inhibition in test [1] was 13.7%; in test [2], -13.8%; in test [3], 12.4%; in test [4], -52.1%; in test [5], -13.3%; in test [6] it was -4.6%.
On to `COc1ccc(N=C=Nc2ccc(OC)cc2)cc1`, for which the growth inhibition is -1.45% in test [1]; -15% in test [2]; 4.15% in test [3]; 9.6% in test [4]; -10.2% in test [5]; -13.6% in test [6].
Turning to `N#CC1CC2CC1C1OC21` (centres undefined), the growth inhibition was -15.4% in test [1]; -10.3% in test [2]; -14.1% in test [3]; 9.35% in test [4]; -2.25% in test [5]; -5.9% in test [6].
For `OC1(C2(O)CCCC2)CCCC1`, the growth inhibition in test [1] is 14.1%; in test [2], 8.4%; in test [3], 22%; in test [4], 6.75%; in test [5], 18%; in test [6], 12.8%.
`O=C1c2ccccc2C(=Cc2cccc([N+](=O)[O-])c2)c2ccccc21`: the growth inhibition in test [1] is 15.6%; in test [2], 18.4%; in test [3] it was -6.35%; in test [4], 9.75%; in test [5], 4.2%; in test [6], 0.6%.
Regarding `COc1cc(OC)c(I)cc1Cl`, the growth inhibition in test [1] is -10.1%; in test [2] it was -37.5%; in test [3], 4.55%; in test [4], 13.4%; in test [5], -29.2%; in test [6], -12.3%.
As to `Clc1cc(NCc2ccco2)ncn1`, the growth inhibition in test [1] was -21.8%; in test [2], -6.3%; in test [3], -19.5%; in test [4] it was -3.9%; in test [5] it was 0.85%; in test [6], -11.2%.
For `CCOc1cc2c(cc1C(C)c1ccc(O)cc1)OCO2` (centres undefined), the growth inhibition was 99.5% (active) in test [1]; 99.7% (active) in test [2]; 99.7% (active) in test [3]; 99.7% (active) in test [4]; 99.5% (active) in test [5]; 99.5% (active) in test [6].
For the compound `CCN1CCNC(c2ccccc2)C1(C)C` (centres undefined), the growth inhibition in test [1] is -2.35%; in test [2] it was -5.45%; in test [3] it was -10%; in test [4] it was -15.7%; in test [5], -5.95%; in test [6], 3.4%.
Take `O=S(=O)(O)C(I)S(=O)(=O)O`: the growth inhibition in test [1] is -19.1%; in test [2], -2.65%; in test [3], -19.4%; in test [4] it was -18.2%; in test [5] it was -10.8%; in test [6], -20%.
In the case of `C#CCN(N=O)C(=O)NCCCCC(NC(=O)OCc1ccccc1)C(=O)OCc1ccccc1` (centres undefined), the growth inhibition in test [1] was -6.65%; in test [2], -8.15%; in test [3], -26.6%; in test [4], -4.5%; in test [5], 10.3%; in test [6], -24.9%.
Consider `NN1CCN(CCO)CC1`, for which the growth inhibition is -0.1% in test [1]; -39.6% in test [2]; -3.3% in test [3]; 12.2% in test [4]; -4% in test [5]; 21.6% in test [6].
Regarding `COc1ccc(SSc2ccc(OC)cc2C(=O)O)c(C(=O)O)c1`, the growth inhibition in test [1] was -4%; in test [2], -19.1%; in test [3] it was -21.1%; in test [4] it was 1.4%; in test [5], -36.1%; in test [6], 1.8%.
As to `COc1ccccc1N=Nc1c(O)n(-c2ccccc2)c(=S)n(-c2ccccc2)c1=O`, the growth inhibition in test [1] was 36.2%; in test [2], -4.55%; in test [3], 26.8%; in test [4] it was -9.3%; in test [5] it was -2.85%; in test [6] it was 8.9%.
As for `CC1=C(C(=O)Nc2cc(=O)n(C)c(=O)n2C)C(c2ccco2)C(C(=O)Nc2cc(=O)n(C)c(=O)n2C)=C(C)N1`, the growth inhibition in test [1] is -0.5%; in test [2], 17.9%; in test [3], -10.9%; in test [4], 13.3%; in test [5], -4.6%; in test [6] it was -0.4%.
Regarding `Cc1cccc(C(=O)NNC(=O)C(=O)NNC(=O)c2cccc(C)c2)c1`, the growth inhibition is 3.6% in test [1]; 43.6% in test [2]; -3.1% in test [3]; -0.05% in test [4]; 24.6% in test [5]; 26.9% in test [6].
With `O=C(NCc1ccc(Cl)cc1)NC1CCCCC1`, the growth inhibition in test [1] was 5.75%; in test [2], 36.9%; in test [3], 35.5%; in test [4], 2.7%; in test [5] it was 20.9%; in test [6] it was 46%.
In the case of `CN(C)CCS(=O)(=O)c1ccc(Cl)cc1`, the growth inhibition in test [1] is 38.9%; in test [2] it was 14.6%; in test [3], 14.4%; in test [4] it was 16.5%; in test [5], 9.85%; in test [6] it was 20.6%.
With `CC1C(C)(C)C23CC12C1(OCCO1)C3Br` (centres undefined), the growth inhibition in test [1] was -11.4%; in test [2] it was -4.4%; in test [3], -6.6%; in test [4], 14.6%; in test [5] it was 10.8%; in test [6], 25.4%.
Regarding `CC(C)OC(=O)/C=C/CCCC1CCCCC1`, the growth inhibition is -10.5% in test [1]; 6.15% in test [2]; 7.95% in test [3]; 2.35% in test [4]; 18.7% in test [5]; -15.2% in test [6].
`CNC(=O)NC(c1ccc(F)cc1)c1cc2c(cc1O)OCO2` (centres undefined): the growth inhibition in test [1] is -2.2%; in test [2] it was -16.4%; in test [3], -2.4%; in test [4] it was 12.6%; in test [5] it was -1.8%; in test [6], 12.4%.
For `CC1CCCC(CC(=O)O)(CC(=O)O)C1` (centres undefined), the growth inhibition in test [1] is -14.1%; in test [2], -33.6%; in test [3], -5.1%; in test [4], -29.3%; in test [5] it was -4.1%; in test [6] it was -21.4%.
Take `O=C(O)c1cccc(C(=O)O)c1Sc1ccccc1`: the growth inhibition is 1.9% in test [1]; 1.9% in test [2]; 5.75% in test [3]; 11.3% in test [4]; -0.1% in test [5]; 12.1% in test [6].
As for `O=C(Nc1ccc(S(=O)(=O)Nc2nccs2)cc1)c1ccncc1`, the growth inhibition in test [1] is -0.05%; in test [2], -11.3%; in test [3], 22.3%; in test [4] it was 19.1%; in test [5], 28.3%; in test [6] it was 12%.
With `CSc1nc(C)cc(Nc2ccc(O)c(CN3CCCCC3)c2)n1`, the growth inhibition in test [1] was 19.4%; in test [2], -20.3%; in test [3], -27.3%; in test [4], 10.4%; in test [5], -32.6%; in test [6], 2.6%.
For the compound `CCOC(=O)CN(c1c(C)cc([N+](=O)[O-])c2ccccc12)S(=O)(=O)c1ccccc1`, the growth inhibition in test [1] was 50.1%; in test [2] it was 13.8%; in test [3] it was 33.8%; in test [4], 6.65%; in test [5], 16.9%; in test [6] it was 12.2%.
Consider `CC[N+]1(CN2CCCCC2)CCCCC1`, for which the growth inhibition in test [1] was 18.5%; in test [2], -2.8%; in test [3] it was 4%; in test [4], -7.4%; in test [5] it was -22.6%; in test [6], 37.6%.
For the compound `C=C1C(=O)OC2/C=C(\C)C(O)CCC(C)(O)CC(OC(=O)/C(C)=C/C)C12` (centres undefined), the growth inhibition was 2.35% in test [1]; -5.45% in test [2]; -3.1% in test [3]; 17.4% in test [4]; 3.7% in test [5]; -1.9% in test [6].
In the case of `CC(=O)OCC(O)CS(=O)c1ccc(C)cc1` (centres undefined), the growth inhibition in test [1] was -6.25%; in test [2], 2%; in test [3] it was 0.4%; in test [4], -30.6%; in test [5] it was -16.1%; in test [6], 4.2%.
Consider `CC1(C)OC2OC3C(O)C(=O)OC3C2O1` (centres undefined), for which the growth inhibition in test [1] was -36.8%; in test [2] it was -16.9%; in test [3], -19.2%; in test [4] it was -20%; in test [5], -2.6%; in test [6], -7.1%.
Consider `Cc1ccc(C(N)=O)cc1N=NN(C)C`, for which the growth inhibition is -25.8% in test [1]; -39.4% in test [2]; -56.9% in test [3]; 1.55% in test [4]; -16.6% in test [5]; -24.4% in test [6].
With `O=C(Cc1ccc([N+](=O)[O-])cc1)Nc1cccc(O)c1`, the growth inhibition in test [1] was -4.85%; in test [2], 29.2%; in test [3], -4.9%; in test [4] it was -13.5%; in test [5], 47.4%; in test [6], 14.8%.
Regarding `Cc1ccc(NC(=O)N(C)C)c(C)c1`, the growth inhibition is -36.7% in test [1]; -37% in test [2]; -4.9% in test [3]; 12% in test [4]; 16.4% in test [5]; -9.75% in test [6].
Take `Oc1cc2c(cc1-c1cc3c(cc1O)OCO3)OCO2`: the growth inhibition is -21.1% in test [1]; -15.3% in test [2]; -5.15% in test [3]; -41% in test [4]; -3.2% in test [5]; 0.55% in test [6].

These data come from PubChem BioAssay (NCI).
